Source: PubChem (National Center for Advancing Translational Sciences (NCATS))
Lassa entry – Lassa virus entry inhibition; Lassa virus pseudotyped entry inhibition, cell-based qHTS; Potency, µM (titrated, usually from 49.2 µM), without a hit: at the highest dose activity change, negative = inhibition, most hits filed as inhibitors; 18,000 tested, 4.1% active; AID 720533
Marburg entry – blocks Marburg virus binding or cell entry; Marburg virus pseudotype entry/binding inhibition, cell-based; Potency, µM (highest dose often 49.2 µM), without a hit: top-dose activity change, negative = inhibition, actives largely listed as inhibitors; 18,000 tested, 6.5% active; AID 720532
An asterisk follows results filed as active; ! = repeats disagree; [ ] = dose if it differs, or a comment. This is a sample that favours compounds with a hit; in the whole collection about 8% have one here. Calls come from the whole dose curve; tested in HEK293 cells. % is set by controls: 0 for no effect and ±100 for the full control effect; potency is the fitted concentration of half-maximal effect.

CCc1cc2c(nc1CC)CCN(CCC(C)=NO[C@@H](C)c1cn([C@H](CO)Cc3ccccc3)nn1)C2 was read as Lassa entry 15.8%[8.59 µM] and Marburg entry -27.1%[8.59 µM].
`O=C(Cn1cc(COc2ccc([N+](=O)[O-])cc2)nn1)c1ccc(O)cc1` gave Lassa entry 6.0% and Marburg entry 14.6%.
Screening CO[C@@H]1[C@@H](O[C@@H]2O[C@H](C)[C@@H](O[C@H]3C[C@@](C)(O)[C@@H](O)[C@H](C)O3)[C@H](N(C)C)[C@H]2O)[C@@H](CC=O)C[C@@H](C)[C@@H](O[C@@H]2CC[C@H](N(C)C)[C@@H](C)O2)/C=C/C=C/C[C@@H](C)OC(=O)C[C@H]1O returned Lassa entry 9.7%[17.8 µM] and Marburg entry inconclusive.
`CSc1ccc2c(c1)C(N1CCN(C)CC1)Cc1ccccc1S2` (stereo not given) gave Lassa entry 22.4µM*! and Marburg entry 6.31µM*.
`Cc1ccccc1-c1cnc(-c2ccncc2)nc1C1CCCN(Cc2ccccc2O)C1` (stereo not given) gave Lassa entry -27.8% and Marburg entry inconclusive.
CCCCC[C@H](O)C/C=C1/C(=O)C=C[C@@H]1C/C=C\CCCC(=O)O was read as Lassa entry inconclusive and Marburg entry 12.0%.
For N#Cc1ccccc1OC[C@H](O)CNCCNC(=O)Nc1ccccc1 the results were Lassa entry -7.4% and Marburg entry -2.5%.
For CNCCCCc1cnc(C)c2[nH]c3ccccc3c12 the results were Lassa entry inconclusive and Marburg entry 11.2µM*.
`C[C@@]12C(=O)OC(=O)[C@@]1(C)C1CCC2O1` gave Lassa entry 2µM* and Marburg entry 3.55µM*.
`CC1=C(C(=O)Nc2ccc3[nH]ncc3c2)C(c2ccc3ccccc3c2)CC(=O)N1` (stereo not given) gave Lassa entry 0.0% and Marburg entry -7.2%.
Screening COc1cccc([C@@H]2Oc3ccc(Br)cc3C(=O)[C@@H]2OC(=O)Nc2cc(OC)c(OC)c(OC)c2)c1 returned Lassa entry -10.3%[8.59 µM] and Marburg entry 5.2%[8.59 µM].
`O=C(O)c1ccccc1Nc1cccc(OCc2ccc3ccccc3n2)c1` gave Lassa entry 15.8µM* and Marburg entry inconclusive.
`COC(=O)[C@H]1[C@H](C)[C@@]2(O)c3ccccc3N(C)[C@@]1(C)[C@H]2O` gave Lassa entry -14.0%[8.59 µM] and Marburg entry -24.9%[8.59 µM].
Screening COC(=O)[C@]1(C=C2c3ccccc3C[C@H](OC)[C@@H]2C)[C@@H]2CC=C[C@@H]21 returned Lassa entry -6.4%[8.59 µM] and Marburg entry -7.8%[8.59 µM].
`COCCOC(=O)C1=C(C)NC(C)=C(C(=O)OC(C)C)[C@@H]1c1cccc([N+](=O)[O-])c1` gave Lassa entry -23.3% and Marburg entry -26.2%.
`CCC1(C2CCN(Cc3ccccn3)CC2)NC(=O)N(CC2COc3ccccc3O2)C1=O` (stereo not given) gave Lassa entry -7.9% and Marburg entry -0.7%.
Screening NS(=O)(=O)c1ccc(N=Nc2c(O)[nH]c3ccc(C(=O)NCCc4cnc[nH]4)cc23)cc1 returned Lassa entry inconclusive and Marburg entry 28.8%.
For CC(C)[C@@H](OCc1ccccc1)[C@H](C)C=NO[C@H](C)c1cn([C@H](CO)Cc2ccccc2)nn1 the results were Lassa entry -4.1%[8.59 µM] and Marburg entry 37.5%[8.59 µM].
Screening COC(=O)CC=C[C@@H](C)[C@H](OC)c1ccccc1Br returned Lassa entry inconclusive and Marburg entry 0.596µM*!.
Screening COc1ccc(NC(=O)c2ccc(-c3ccc(C)c4ccccc34)o2)cc1 returned Lassa entry 26.1% and Marburg entry 14.3%.
Screening CN(C)C(=O)c1ccc(-c2nc(Nc3ccc(F)cc3)c3ccccc3n2)cc1 returned Lassa entry -23.2% and Marburg entry -25.9%.
`C/C=C1\NC(=O)[C@H]2CSSCC/C=C/[C@H](CC(=O)N[C@H](C(C)C)C(=O)N2)OC(=O)C(C(C)C)NC1=O` (stereo not given in full) gave Lassa entry 3.16µM* and Marburg entry 1.12µM*.
For COCOc1cc(OC)ccc1C(=O)C=Cc1ccc([N+](=O)[O-])cc1 the results were Marburg entry -18.9%[8.59 µM].
For OCCOCCN1CCN(C2=Nc3ccccc3Sc3ccccc32)CC1 the results were Lassa entry -23.7% and Marburg entry -9.5%.
Screening C#CCCCON=C1C[C@@H](O)[C@H](O)[C@H]2[C@@H]3C(=O)N(C[C@@H]4CCCO4)C(=O)[C@@H]3CC[C@@H]12 returned Lassa entry 25.7%[8.59 µM] and Marburg entry 3.5%[8.59 µM].
C[n+]1ccc(/C=C/c2ccc3ccccc3c2)cc1 was read as Lassa entry 11.2µM* and Marburg entry inconclusive.
Screening COC(=O)c1ccc(CN2C(=O)[C@]3(OCCC=C[C@@H]3C)c3c(Br)cccc32)cc1 returned Lassa entry 1.0%[8.59 µM] and Marburg entry -6.9%[8.59 µM].
CCc1nc(CN2CCOc3ccc(C(O)C4CCCCC4)cc3C2)c(C)[nH]1 (stereo not given) was read as Lassa entry inconclusive and Marburg entry 12.6µM*.
Cc1ncc2c(c1CNC(=O)c1ccccc1F)CCN(C(=O)c1[nH]c3ccc(Cl)cc3c1C)C2 was read as Lassa entry 10µM* and Marburg entry inconclusive.
For CC1(C)C(=O)C=C[C@@]2(C)C1=C(O)C(=O)[C@@]1(C)C2CC[C@@]2(C)C(c3ccoc3)C[C@H]3O[C@@]321 (stereo not given in full) the results were Lassa entry 11.2µM* and Marburg entry 5.01µM*.
`CCCCc1oc2ccc(NS(C)(=O)=O)cc2c1C(=O)c1ccc(OCCCN(CCCC)CCCC)cc1` gave Lassa entry 12.6µM* and Marburg entry 6.31µM*.
Screening Cn1cc(C2=C(c3cn(C4CCN(Cc5ccccn5)CC4)c4ccccc34)C(=O)NC2=O)c2ccccc21 returned Lassa entry inconclusive and Marburg entry 7.08µM*.
For COc1ccc2c(c1)-c1nc(-n3ncc(C(=O)NC[C@@H]4CCCN5CCCC[C@H]45)c3C)ncc1CC2 the results were Lassa entry 35.5µM* and Marburg entry 5.01µM*.
Screening CCOC(=O)C1Oc2ccccc2C(C(=O)OC)=C1C(=O)OC (stereo not given) returned Lassa entry -4.6% and Marburg entry 11.4%.
For CCCCCCN1C[C@H](n2cc(C3CC3)nn2)[C@@H](O)C[C@H]1c1ccc(OC)cc1 the results were Marburg entry -19.8%.
`CC(=O)OC[C@H]1O[C@H](C#Cc2ccccc2Cl)C=C[C@H]1OC(C)=O` gave Lassa entry -4.9%[8.59 µM] and Marburg entry -1.2%[8.59 µM].
Screening CC[C@@H](C)[C@H]1O[C@]2(CC[C@@H]1C)C[C@@H]1C[C@H](C/C=C(/C)[C@H](O[C@@H]3C[C@H](OC)[C@H](O[C@@H]4C[C@H](OC)[C@@H](O)[C@H](C)O4)[C@H](C)O3)[C@@H](C)/C=C\C=C3CO[C@@H]4[C@H](O)C(C)=C[C@@H](C(=O)O1)[C@]34O)O2 (tested in a mixture with another compound) returned Lassa entry inconclusive and Marburg entry -4.2%.
Screening O=C(O)CCc1nc2ccccc2[nH]1 returned Lassa entry -11.0% and Marburg entry -4.0%.
`CN1CCN(c2nc(-c3cccc(NS(C)(=O)=O)c3)nc3ccccc23)CC1` gave Lassa entry 21.6% and Marburg entry -28.9%.
CCCCCCCCOc1ccc(C(=O)c2ccccc2)c(O)c1 was read as Lassa entry -20.3% and Marburg entry -2.5%.
Screening CC(=O)N1CCC[C@H]1C(=O)NCC1Cc2cc(Cl)cc(-c3ccc4[nH]ccc4c3)c2O1 (stereo not given in full) returned Lassa entry -8.0% and Marburg entry -24.1%.
`CC1=CC[C@@H](COc2ccccc2)O[C@@]2(C1)C(=O)N(Cc1ccccc1C(F)(F)F)c1ccccc12` gave Lassa entry -17.2%[8.59 µM] and Marburg entry 1.2%[8.59 µM].
